Experimental data reported in PubChem BioAssay (NCATS).
Inconclusive results are not listed. A number with no mark means an inactive call. The source made the active and inactive calls. The call rests on the fitted dose curve; in most records, active means well fitted curve in the direction sought with a large enough effect; inconclusive means small, poorly fitted or top-dose-only effect, or another doubt; inactive means no such curve, though single readings can be large; an effect the other way counts as inactive or inconclusive.

Legend:
[1] = Quantitative highthroughput screen to assess conditional lethalithy of P12 Ichikawa cells grown in RPMI1640 with dialyzed fetal bovine serum (RPMI+ds) (AID 1963880); conditions: Potency: P12-Ichikawa viability; further: nearly all actives have a fitted effect of over 35% in size;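 on viability: 100% = DMSO wells and 0% = empty wells on each plate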
Method in brief: (§1)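 Each medium arm—HPLM with 10% dialyzed FBS, or RPMI1640 with 5 mM glucose and 10% untreated or dialyzed FBS—was screened against an 11-point, 3-fold compound titration for 48 h at 37 °C, with CellTiter-Glo luminescence as endpoint.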

[2] = Quantitative highthroughput screen to assess conditional lethalithy of P12 Ichikawa cells grown in RPMI1640 with untreated serum (RPMI+s) (AID 1963881); conditions: Potency: viability; further: nearly all actives have a fitted effect of over 35% in size;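 on viability: series mostly up to about 46 µM; 100% = DMSO wells and 0% = empty wells without cells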
Method in brief: as §1

[3] = Quantitative highthroughput screen to assess conditional lethalithy of SEM cells grown in Human Plasma-Like Medium with dialyzed fetal bovine serum (HPLM+ds) (AID 1963882); further: nearly all actives have a fitted effect of over 35% in size; on viability: series mostly up to about 46 µM
Method in brief: as §1

[4] = Quantitative highthroughput screen to assess conditional lethalithy of SEM cells grown in RPMI1640 with unreated serum (RPMI+s) (AID 1963883); further: nearly all actives have a fitted effect of over 35% in size;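 on viability: 100% = DMSO wells and 0% = empty wells without cells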
Method in brief: as §1

[5] = Quantitative highthroughput screen to assess conditional lethalithy of SEM cells grown in RPMI1640 with dialyzed fetal bovine serum (RPMI+ds) (AID 1963884); further: nearly all actives have a fitted effect of over 35% in size;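 on viability: series mostly up to about 46 µM; 100% = DMSO control wells and 0% = empty wells without cells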
Method in brief: as §1

[6] = Cellular viability qHTS for adrenocortical cancer (ACC) cell line SW-13 (AID 1963989); conditions: SW-13 ACC cells viability, CellTiter-Glo, 48 h; activity (max response): hits give low values; further: nearly all actives have a fitted effect of over 65% in size;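 on activity (max response): cells grown in serum-free medium with ITS supplement; on the % scale 0 is the no-effect control and ±100 the full control effect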
Method in brief: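 Viability was read as CellTiter-Glo luminescence after 48 h compound treatment (up to 46 uM final) of SW-13 cells grown serum-free; titration curves were fit with a four-parameter logistic model to give IC50 and efficacy.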

[7] = Cellular viability qHTS for adrenocortical cancer (ACC) cell line NCI-H295R (AID 1963990); further: nearly all actives have a fitted effect of over 60% in size
Method in brief: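 CellTiter-Glo ATP luminescence, read 48 h after compound addition, measured viability of NCI-H295R adrenocortical cells grown serum-free with ITS. Final concentrations spanned up to 46 uM. Data normalized to DMSO and doxorubicin, fitted for IC50 and maximal response.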

[8] = Quantitative highthroughput screen to assess conditional lethalithy of P12 Ichikawa cells grown in Human Plasma-Like Medium with dialyzed fetal bovine serum (HPLM+ds) (AID 1963879); conditions: Potency: viability; further: nearly all actives have a fitted effect of over 35% in size
Method in brief: as §1
Potency means the concentration at half of the fitted maximal effect.

Question: What does the source list for `N#CNC(=NCCCCCCOc1ccc(Cl)cc1)Nc1ccncc1`?
Answer: Potency [1]: 0.0019 µM (active); Potency [2]: 0.0026 µM (active); Potency [3]: inactive; Potency [4]: inactive; Potency [5]: inactive; Potency [6]: 0.0398 µM (active); Potency [7]: 0.0158 µM (active)

Question: Which activity (max response) [6] does the source give for `O=C(O)CNC(=O)c1ncc(-c2cccc(Cl)c2)cc1O` here?
Answer: The activity (max response) was 5.73%.

Question: With `CN(C)CCOc1ccc(C(=C(CCCl)c2ccccc2)c2ccccc2)cc1` as the compound, how does the Potency [3] read?
Answer: Its Potency is 5.9 µM (active).

Question: And the Potency [4]?
Answer: The Potency was 3.32 µM (active).

Question: With `Cc1ccc(O)c(C(CCN(C(C)C)C(C)C)c2ccccc2)c1` (configuration not stated) as the compound, how does the Potency [1] read?
Answer: The Potency was “inactive”.

Question: And the Potency [2]?
Answer: Its Potency is “inactive”.

Question: What about the Potency [3] of the same compound?
Answer: The Potency was “inactive”.

Question: And the Potency [4]?
Answer: Its Potency is “inactive”.

Question: What about the Potency [5] of the same compound?
Answer: The Potency was “inactive”.

Question: What about the activity (max response) [6] of the same compound?
Answer: The activity (max response) was 1.99%.

Question: With `Cc1cn2c(-c3cn[nH]c3)cnc2c(Nc2ccc(C(=O)N3CCNCC3)cc2F)n1` as the compound, how does the Potency [2] read?
Answer: The Potency was 18.7 µM (active).

Question: And the Potency [3]?
Answer: The Potency was 13.2 µM (active).

Question: What about the Potency [4] of the same compound?
Answer: The Potency was 14.8 µM (active).

Question: What about the Potency [5] of the same compound?
Answer: The Potency was 14.8 µM (active).

Question: With `Cc1csc(-c2nnc(Nc3ccc(Oc4ncccc4-c4ccnc(N)n4)cc3)c3ccccc23)c1` as the compound, how does the Potency [8] read?
Answer: The Potency was 0.0105 µM (active).

Question: What about the Potency [4] of the same compound?
Answer: The Potency was 0.0166 µM (active).

Question: What about the activity (max response) [6] of the same compound?
Answer: The activity (max response) was -17.7%.

Question: What about the Potency [7] of the same compound?
Answer: Its Potency is “inactive”.

Question: With `OC1CCC([C@H](O)C[C@H]2c3c(F)cccc3-c3cncn32)CC1` (some centres not stated) as the compound, how does the activity (max response) [6] read?
Answer: The activity (max response) was -0.756%.

Question: With `C[C@]12CC[C@@H]3c4ccc(O)cc4CC[C@H]3[C@H]1CC[C@H]2O` as the compound, how does the Potency [4] read?
Answer: The Potency was 18.7 µM (active).

Question: Which activity (max response) [6] does the source give for `O=C([C@@H](Cc1cccc(C(F)(F)F)c1)NS(=O)(=O)c1cc(F)c2c(c1)CCNC2)N1CCCC1` here?
Answer: The activity (max response) was -8.82%.

Question: What about the Potency [7] of the same compound?
Answer: Its Potency is “inactive”.

Question: For `Nc1ccc(S(=O)(=O)Nc2ccccc2)cc1`, which activity (max response) [6] is on record?
Answer: Its activity (max response) is 5.64%.

Question: And the Potency [7]?
Answer: Its Potency is “inactive”.

Question: Which activity (max response) [6] does the source give for `C[C@@H]1O[C@@H](O[C@@H]2\C=C/C=C\C=C/C=C\C[C@H](C)OC(=O)/C=C\[C@H]3O[C@@H]3C[C@H](O)C[C@]3(O)C[C@@H](O)[C@@H](C(=O)O)[C@H](C2)O3)[C@H](O)[C@H](N)[C@@H]1O` here?
Answer: Its activity (max response) is 8.59%.

Question: And the Potency [7]?
Answer: The Potency was “inactive”.
